# Results from PubChem BioAssay (EPA / NIEHS).
# Results filed as inconclusive are left out. Active and inactive are the calls of the source. The calls were made as follows, unless noted: active = hit-call score of the fitted dose curve at least 0.9, where 1 is the maximum; inactive = score below 0.9.
# Columns and labels:
# [1] = target: Retinoic acid receptor RXR-alpha (Homo sapiens) (UniProt P19793); test: ATG_RXRa_TRANS: Attagene TRANS-FACTORIAL HepG2 Assay for human Retinoid X Receptor alpha (RXRa) (AID 2283012; active = hit-call score of the fitted dose curve at least 0.9, where 1 is the maximum)
# Chain of Retinoic acid receptor RXR-alpha (Homo sapiens) (P19793 whole entry, looked up, the tested form may be a part): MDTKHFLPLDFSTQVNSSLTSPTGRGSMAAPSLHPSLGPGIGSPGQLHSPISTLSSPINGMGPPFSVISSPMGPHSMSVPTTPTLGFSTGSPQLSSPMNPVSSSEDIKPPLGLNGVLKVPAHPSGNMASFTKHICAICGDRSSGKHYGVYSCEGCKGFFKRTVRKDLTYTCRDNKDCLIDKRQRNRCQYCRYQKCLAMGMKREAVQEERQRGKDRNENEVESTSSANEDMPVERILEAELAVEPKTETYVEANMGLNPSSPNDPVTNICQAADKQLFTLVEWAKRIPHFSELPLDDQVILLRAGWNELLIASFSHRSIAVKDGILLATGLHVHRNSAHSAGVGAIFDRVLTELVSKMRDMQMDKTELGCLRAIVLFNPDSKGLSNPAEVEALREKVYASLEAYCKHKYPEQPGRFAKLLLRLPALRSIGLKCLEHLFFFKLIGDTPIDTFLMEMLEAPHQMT
# Method in brief: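 Chimeric NR-GAL4 trans-activation in HepG2, 24 h treatment; reporter transcripts quantified by fluorescence on capillary electrophoresis, analysed for upward change from DMSO.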
# [2] = target: human Thyroid Receptor alpha (THRa1), THRA (gene 7067) (UniProt P10827); test: ATG_THRa1_TRANS: Attagene TRANS-FACTORIAL HepG2 Assay for human Thyroid Receptor alpha (THRa1) (AID 2283014; active = hit-call score of the fitted dose curve at least 0.9, where 1 is the maximum)
# Chain of human Thyroid Receptor alpha (THRa1), THRA (gene 7067) (P10827 whole entry, looked up, the tested form may be a part): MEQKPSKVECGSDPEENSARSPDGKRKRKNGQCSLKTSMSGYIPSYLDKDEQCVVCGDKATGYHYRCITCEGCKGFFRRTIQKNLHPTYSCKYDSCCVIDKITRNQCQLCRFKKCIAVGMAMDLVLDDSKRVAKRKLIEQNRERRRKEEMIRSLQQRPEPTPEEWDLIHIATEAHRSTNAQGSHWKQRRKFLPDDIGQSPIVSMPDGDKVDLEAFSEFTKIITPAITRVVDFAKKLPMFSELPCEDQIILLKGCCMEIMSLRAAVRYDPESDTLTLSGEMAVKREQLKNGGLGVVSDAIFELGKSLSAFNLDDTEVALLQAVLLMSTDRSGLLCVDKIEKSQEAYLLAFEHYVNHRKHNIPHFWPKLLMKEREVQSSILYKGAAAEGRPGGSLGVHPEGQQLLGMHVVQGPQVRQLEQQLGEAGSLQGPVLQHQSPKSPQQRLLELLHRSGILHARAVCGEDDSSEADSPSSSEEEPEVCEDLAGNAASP
# Method in brief: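 Transcripts from GAL4-UAS-driven reporters, measured after 24 h compound exposure by RT-PCR plus capillary electrophoresis of 6-FAM-labeled fragments, were fitted for gain of signal relative to DMSO. Cells: transiently transfected HepG2 expressing NR-Gal4 chimeras.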
# [3] = read-out: E-selectin (Homo sapiens) (UniProt P16581); test: BSK_3C_Eselectin: BioMAP Diversity Plus: 3C Assay for Eselectin Biomarker Activity (AID 2283015); details: primary human endothelial cells (HUVEC); actives raise or lower the signal;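 as to outcome: cell surface E-selectin protein quantified by ELISA 24 h after dosing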
# Method in brief: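 E-selectin ELISA readout, fitted bidirectionally relative to DMSO, taken 24 h post-dosing in HUVEC cultures of the 3C system. Overt cytotoxicity tracked with sulforhodamine B staining of parallel wells.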
# [4] = read-out: Interleukin-1 alpha (IL1a), IL1A (gene 3552); test: BSK_BE3C_IL1a: BioMAP Diversity Plus: BE3C Assay for Interleukin-1 alpha (IL1a) Biomarker Activity (AID 2283016); details: primary human bronchial epithelial cells; actives raise or lower the signal
# Method in brief: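 Measured in human lung primary bronchial epithelial cells: IL-1a by ELISA at 24 h after dosing, with bidirectional fitting against DMSO.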
# [5] = read-out: Monocyte Chemoattractant Protein-1 (MCP1), CCL2 (gene 6347); test: BSK_3C_MCP1: BioMAP Diversity Plus: 3C Assay for Monocyte Chemoattractant Protein-1 (MCP1) Biomarker Activity (AID 2283017); details: primary human endothelial cells (HUVEC); actives raise or lower the signal
# Method in brief: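 MCP-1 was measured by ELISA 24 h after dosing in primary HUVEC 3C cultures and fitted in both directions relative to DMSO; cytotoxicity was checked by SRB total-protein staining in parallel wells.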
# [6] = read-out: Human Leukocyte Antigen - DR isotype (HLADR), HLA-DRA (gene 3122); test: BSK_3C_HLADR: BioMAP Diversity Plus: 3C Assay for Human Leukocyte Antigen - DR isotype (HLADR) Biomarker Activity (AID 2283019); details: primary human endothelial cells (HUVEC); actives raise or lower the signal;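 as to outcome: ELISA of cell-surface HLA-DR on HUVEC 24 h after dosing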
# Method in brief: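 Bidirectional fitting against DMSO was applied to the HLA-DR ELISA signal from human umbilical vein endothelial cells, 24 h post-dose. Cytotoxicity came from parallel SRB total-protein staining; 3C proliferation was counted by SRB at 48 h.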
# [7] = read-out: Interleukin-8 (IL8), CXCL8 (gene 3576); test: BSK_3C_IL8: BioMAP Diversity Plus: 3C Assay for Interleukin-8 (IL8) Biomarker Activity (AID 2283020); details: primary human endothelial cells (HUVEC); actives raise or lower the signal
# Method in brief: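 Using DMSO-treated wells as the baseline, bidirectional curve fitting was applied to ELISA-measured IL-8 from human umbilical vein endothelial cultures sampled 24 h after compound addition.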
# [8] = read-out: Monokine induced gamma interferon (MIG), CXCL9 (gene 4283); test: BSK_3C_MIG: BioMAP Diversity Plus: 3C Assay for Monokine induced gamma interferon (MIG) Biomarker Activity (AID 2283021); details: primary human endothelial cells (HUVEC); actives raise or lower the signal;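 as to AC50: MIG protein level measured by immunoassay in the treated endothelial cultures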
# Method in brief: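 ELISA-measured MIG in dosed HUVEC 3C cultures at 24 h, analysed by bidirectional fitting with DMSO defining baseline activity.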
# [9] = read-out: Monocyte Chemoattractant Protein-1 (MCP1), CCL2 (gene 6347); test: BSK_4H_MCP1: BioMAP Diversity Plus: 4H Assay for Monocyte Chemoattractant Protein-1 (MCP1) Biomarker Activity (AID 2283018); details: primary human endothelial cells (HUVEC); actives raise or lower the signal
# Method in brief: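 Primary human umbilical vein endothelium is exposed to chemical for 24 h before MCP-1 is assayed by ELISA. Concentration-response fitted bidirectionally relative to DMSO.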
# [10] = target: human Retinoid X Receptor beta (RXRb), RXRB (gene 6257) (UniProt P28702); test: ATG_RXRb_TRANS: Attagene TRANS-FACTORIAL HepG2 Assay for human Retinoid X Receptor beta (RXRb) (AID 2283013; active = hit-call score of the fitted dose curve at least 0.9, where 1 is the maximum)
# Chain of human Retinoid X Receptor beta (RXRb), RXRB (gene 6257) (P28702 whole entry, looked up, the tested form may be a part): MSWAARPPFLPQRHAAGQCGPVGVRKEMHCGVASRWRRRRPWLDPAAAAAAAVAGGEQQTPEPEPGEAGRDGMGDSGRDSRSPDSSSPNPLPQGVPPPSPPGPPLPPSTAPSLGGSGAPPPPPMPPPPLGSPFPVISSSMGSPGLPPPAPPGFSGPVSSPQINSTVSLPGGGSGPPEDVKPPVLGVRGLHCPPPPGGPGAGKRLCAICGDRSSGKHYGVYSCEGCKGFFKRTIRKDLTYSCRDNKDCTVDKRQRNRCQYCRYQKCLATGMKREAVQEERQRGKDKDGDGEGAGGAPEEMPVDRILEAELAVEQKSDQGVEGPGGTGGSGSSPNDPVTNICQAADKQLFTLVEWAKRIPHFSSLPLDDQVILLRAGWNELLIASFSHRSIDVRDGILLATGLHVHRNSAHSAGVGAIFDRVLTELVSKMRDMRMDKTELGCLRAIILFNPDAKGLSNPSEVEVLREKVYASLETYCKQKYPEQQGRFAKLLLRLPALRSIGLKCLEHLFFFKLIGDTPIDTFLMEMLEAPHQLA
# Method in brief: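 After a 24 h incubation with test chemical, transfected HepG2 cells carrying NR-Gal4 fusions and GAL4-UAS reporter transcription units yield RNA whose reporter cDNA is FAM-labelled, HpaI-cut and sized by capillary electrophoresis; increases over DMSO are scored.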
# Chain of E-selectin (Homo sapiens) (P16581 whole entry, looked up): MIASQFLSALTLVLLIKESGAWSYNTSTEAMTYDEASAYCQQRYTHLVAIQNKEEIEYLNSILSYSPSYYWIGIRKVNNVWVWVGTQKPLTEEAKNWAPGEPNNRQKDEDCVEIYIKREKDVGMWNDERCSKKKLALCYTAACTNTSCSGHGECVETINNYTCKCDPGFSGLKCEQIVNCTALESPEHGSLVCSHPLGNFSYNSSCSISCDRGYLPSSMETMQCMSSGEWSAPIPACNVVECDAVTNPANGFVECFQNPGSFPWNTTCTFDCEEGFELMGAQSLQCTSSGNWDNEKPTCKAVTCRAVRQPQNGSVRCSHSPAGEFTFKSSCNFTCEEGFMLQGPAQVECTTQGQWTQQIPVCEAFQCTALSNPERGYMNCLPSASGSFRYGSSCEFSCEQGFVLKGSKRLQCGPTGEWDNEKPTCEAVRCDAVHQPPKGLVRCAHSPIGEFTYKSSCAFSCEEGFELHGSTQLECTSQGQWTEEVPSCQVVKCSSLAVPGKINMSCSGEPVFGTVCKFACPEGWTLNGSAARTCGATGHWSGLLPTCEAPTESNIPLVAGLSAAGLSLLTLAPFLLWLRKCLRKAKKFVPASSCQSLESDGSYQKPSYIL
structure (smiles),measurement,setting,value
NC(=O)c1ccc(N)nc1,outcome,[1],inactive
same,outcome,[2],inactive
CC(O)(CS(=O)(=O)c1ccc(F)cc1)C(=O)Nc1ccc(C#N)c(C(F)(F)F)c1 (stereo not drawn),outcome,[1],inactive
same,outcome,[2],inactive
CC(C)CC(C)(c1ccc(O)cc1)c1ccc(O)cc1,outcome,[1],inactive
same,outcome,[2],inactive
Cc1ccc(OP(=O)(Oc2ccc(C)cc2C)Oc2ccc(C)cc2C)c(C)c1,outcome,[1],inactive
same,outcome,[3],inactive
same,AC50,[4],4.77 µM (active)
same,AC50,[5],20 µM (active)
same,AC50,[6],20 µM (active)
same,outcome,[7],inactive
same,outcome,[8],inactive
OC(Cc1ccccc1Cl)(Cn1[nH]cnc1=S)C1(Cl)CC1 (stereo not drawn),outcome,[1],inactive
same,AC50,[2],27.8 µM (active)
same,AC50,[3],20 µM (active)
same,AC50,[4],33.2 µM (active)
same,outcome,[5],inactive
same,AC50,[6],30.1 µM (active)
same,outcome,[7],inactive
same,outcome,[8],inactive
Cc1cc(C)cc(C)c1,outcome,[1],inactive
same,outcome,[2],inactive
same,outcome,[3],inactive
same,outcome,[4],inactive
same,outcome,[5],inactive
same,outcome,[9],inactive
same,outcome,[6],inactive
same,outcome,[7],inactive
same,outcome,[8],inactive
C#C[C@]1(O)CC[C@H]2[C@@H]3CCC4=CC(=O)CC[C@]4(C)[C@H]3CC[C@@]21C,outcome,[1],inactive
same,outcome,[2],inactive
C=CCOC(F)(C(F)(F)F)C(F)(F)F,outcome,[1],inactive
same,outcome,[2],inactive
Cc1cc(C(C)(C)c2ccc(O)c(C)c2)ccc1O,outcome,[1],inactive
same,outcome,[2],inactive
same,AC50,[3],15.8 µM (active)
same,AC50,[4],15.7 µM (active)
same,AC50,[5],19.3 µM (active)
same,AC50,[9],12.5 µM (active)
same,AC50,[6],14.7 µM (active)
same,AC50,[7],18.2 µM (active)
same,outcome,[8],inactive
CC(C)(c1ccc(O)c(-c2ccccc2)c1)c1ccc(O)c(-c2ccccc2)c1,outcome,[1],inactive
same,outcome,[2],inactive
COCCl,outcome,[1],inactive
same,outcome,[2],inactive
O=S1(=O)OC(c2cc(Br)c(O)c(Br)c2)(c2cc(Br)c(O)c(Br)c2)c2ccccc21,outcome,[1],inactive
same,outcome,[2],inactive
O=C1C[C@@H]2OCC=C3CN4CC[C@]56c7ccccc7N1[C@H]5[C@H]2[C@H]3C[C@H]46,outcome,[1],inactive
same,outcome,[2],inactive
Nc1ccc(N)cc1,outcome,[1],inactive
same,outcome,[2],inactive
same,outcome,[3],inactive
same,outcome,[4],inactive
same,outcome,[5],inactive
same,outcome,[6],inactive
same,outcome,[7],inactive
same,outcome,[8],inactive
CCCCOP(=O)(CCCC)OCCCC,outcome,[1],inactive
same,outcome,[2],inactive
O=c1oc2ccccc2c(O)c1C(CC(O)c1ccc(-c2ccc(Br)cc2)cc1)c1ccccc1 (stereo not drawn),outcome,[1],inactive
same,outcome,[2],inactive
same,AC50,[3],19.1 µM (active)
same,AC50,[4],5.31 µM (active)
same,AC50,[5],10.5 µM (active)
same,AC50,[6],8.28 µM (active)
same,outcome,[7],inactive
same,AC50,[8],31.2 µM (active)
CCOC(=O)Cc1ccccc1,outcome,[1],inactive
same,outcome,[2],inactive
CCOC(=O)CCN(SN(C)C(=O)Oc1cccc2c1OC(C)(C)C2)C(C)C,outcome,[1],inactive
same,AC50,[10],37.8 µM (active)
same,AC50,[3],20 µM (active)
same,outcome,[4],inactive
same,AC50,[5],27.1 µM (active)
same,AC50,[6],14.2 µM (active)
same,AC50,[7],3.97 µM (active)
same,outcome,[8],inactive
C[N+](C)(C)Cc1ccccc1,outcome,[1],inactive
same,outcome,[2],inactive
O=C(O)c1cc(I)cc(I)c1I,outcome,[1],inactive
same,outcome,[2],inactive
CC(c1ccc(O)cc1)c1ccc(O)cc1,outcome,[1],inactive
same,outcome,[2],inactive
C1CN2CCN1CC2,outcome,[1],inactive
same,outcome,[2],inactive
COCC(=O)N(c1c(C)cccc1C)[C@H](C)C(=O)OC,outcome,[1],inactive
same,outcome,[3],inactive
same,outcome,[4],inactive
same,outcome,[5],inactive
same,outcome,[6],inactive
same,outcome,[7],inactive
same,outcome,[8],inactive
NNCCO,outcome,[1],inactive
same,outcome,[2],inactive
CCCCOC(C)=O,outcome,[1],inactive
same,outcome,[2],inactive
C[C@@H]1O[C@@H](O[C@H]2C[C@@H](O)[C@]3(CO)[C@H]4[C@H](O)C[C@]5(C)[C@@H](C6=CC(=O)OC6)CC[C@]5(O)[C@@H]4CC[C@]3(O)C2)[C@H](O)[C@H](O)[C@H]1O,outcome,[1],inactive
same,outcome,[2],inactive
Nc1cccnc1,outcome,[1],inactive
same,outcome,[2],inactive
Cc1ccc2nc3sc(=O)sc3nc2c1,outcome,[1],inactive
same,AC50,[2],6.55 µM (active)
same,AC50,[3],8.99 µM (active)
same,outcome,[4],inactive
same,AC50,[5],7.34 µM (active)
same,AC50,[9],5 µM (active)
same,AC50,[6],5.97 µM (active)
same,AC50,[7],5 µM (active)
same,AC50,[8],8.57 µM (active)
CN(C)[C@@H]1C(=O)C(C(N)=O)=C(O)[C@@]2(O)C(=O)C3=C(O)c4c(O)ccc(Cl)c4[C@@](C)(O)[C@H]3C[C@@H]12,outcome,[1],inactive
same,outcome,[2],inactive
O=S(=O)(C(Cl)(Cl)Cl)C(Cl)(Cl)Cl,outcome,[1],inactive
same,AC50,[10],20 µM (active)
same,AC50,[3],1.86 µM (active)
same,AC50,[4],3.32 µM (active)
same,AC50,[5],1.9 µM (active)
same,AC50,[6],0.852 µM (active)
same,AC50,[7],5.32 µM (active)
same,AC50,[8],3.82 µM (active)
O=C(N[C@H]1CN2CCC1CC2)c1ccc2c(c1)OCCO2,outcome,[1],inactive
same,outcome,[3],inactive
same,outcome,[4],inactive
same,outcome,[5],inactive
same,outcome,[6],inactive
same,outcome,[7],inactive
same,outcome,[8],inactive
OC[P+](CO)(CO)CO,outcome,[1],inactive
same,outcome,[2],inactive
Cc1ccccc1OP(=O)(Oc1ccccc1)Oc1ccccc1,outcome,[1],inactive
same,outcome,[2],inactive
same,AC50,[3],20 µM (active)
same,AC50,[4],6.89 µM (active)
same,AC50,[5],31 µM (active)
same,AC50,[6],30.4 µM (active)
same,AC50,[7],20 µM (active)
same,outcome,[8],inactive
